Reference: PubChem BioAssay
The source made the active and inactive calls.

Assays:
[1] = tested on: XIP peptide (Xip251-270) binding; assay: small-molecule binders of XIP peptide, primary screen, biochemical, small-molecule microarray, fluorescence 635/667 nm, 0.1 µg/mL protein (AID 1182); conditions: fluorescent protein binding, 635 nm, higher = more signal, called active from +8 up or from −8 down
XIP peptide (Xip251-270) = assay: small-molecule binders of XIP peptide, primary screen, biochemical, small-molecule microarray, fluorescence 635/667 nm, 0.5 µg/mL protein (AID 1183); conditions: small-molecule microarray binding, fluorescence 635 nm; higher = more signal
[2] = Plasmodium falciparum growth inhibition, primary screen, strain 3D7, DAPI fluorescence, 100 nL (AID 1184);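 note: parasites grown inside human red blood cells in medium with human serum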; conditions: P. falciparum 3D7 growth, 3 d, higher = more signal
[3] = biological target: Homeobox protein Hox-A13 (Mus musculus) (UniProt Q62424); assay: inhibitors of HoxA13-DNA binding, primary screen, biochemical, fluorescence polarization, labeled oligonucleotide (AID 1185); conditions: 15 min, higher = more signal, called active from +8 up or from −8 down
Sequence of Homeobox protein Hox-A13 (Mus musculus) (Q62424 whole entry, looked up): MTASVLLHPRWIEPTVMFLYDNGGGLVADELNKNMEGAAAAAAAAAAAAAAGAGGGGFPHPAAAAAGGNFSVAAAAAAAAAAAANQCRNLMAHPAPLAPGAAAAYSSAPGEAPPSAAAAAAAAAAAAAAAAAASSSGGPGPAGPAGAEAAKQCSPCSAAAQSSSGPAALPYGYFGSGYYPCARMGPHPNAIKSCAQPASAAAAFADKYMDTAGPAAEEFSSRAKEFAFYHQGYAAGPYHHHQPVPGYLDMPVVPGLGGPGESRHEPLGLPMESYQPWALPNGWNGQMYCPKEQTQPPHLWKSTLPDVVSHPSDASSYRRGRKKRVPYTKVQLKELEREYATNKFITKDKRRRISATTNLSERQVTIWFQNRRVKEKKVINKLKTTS

Row | SMILES | composite z-score [1] | composite z-score (XIP peptide (Xip251-270)) | z-score [2] | z-score [3]
1 | CCOC(=O)C1=NO[C@@]2(C=C(Br)C3(OCCCO3)[C@H]3O[C@H]32)C1 | 2.67 (inactive) | 0.512 | 0.522 | 0.14 (inactive)
2 | O=C1[C@H]2[C@H]3[C@H](O)[C@H](O)CC(=NOC[C@@H](O)COCc4ccco4)[C@H]3CC[C@H]2C(=O)N1C[C@@H]1CCCO1 | -0.149 (inactive) | 0.605 | 0.523 | -0.514 (inactive)
3 | COC(=O)[C@@H]1CC[C@H](C)[C@@H](c2ccc(C)cc2)N1C(=O)c1ccc(C=NOCC[C@@H]2C=C[C@H](OC(C)=O)[C@@H](COC(C)=O)O2)cc1 | -0.425 (inactive) | 0.484 | -0.316 | -5.26 (inactive)
4 | CCN1C(=O)[C@H]2[C@H]3[C@H](O)[C@H](O)CC(=NOCC(C)C)[C@@H]3CC[C@H]2C1=O | 0.821 (inactive) | 0.645 | -0.108 | -1.62 (inactive)
5 | COc1cc(O)c(C(=O)C=Cc2ccc3c(c2)OCO3)c(OC)c1 | -0.156 (inactive) | -0.218 | -0.973 | -0.978 (inactive)
6 | CC(CCN1CCc2nc(-c3ccccc3)c(-c3ccccc3)cc2C1)=NOC[C@@H](O)COCc1ccco1 | 1.58 (inactive) | 0.54 | 0.329 | -5.11 (inactive)
7 | CC=CC1=C(CO)C(=O)[C@@H]2O[C@@H]2C1=O | 3.73 (inactive) | 0.736 | 0.908 | -3.53 (inactive)
8 | CC(C)=CCCC(C)=CCON=C1C[C@@H](O)[C@@H](O)[C@@H]2[C@@H]3C(=O)N(C(C)(C)C)C(=O)[C@@H]3CC[C@@H]12 | -0.119 (inactive) | 0.233 | -1.34 | -1.09 (inactive)
9 | COC(=O)C1=C(C)N(Cc2ccccc2)[C@]23O[C@](C(=O)OC)(C(=O)N2[C@@H]1c1ccccc1)C(C(=O)OC)=C3C(=O)OC | 1.49 (inactive) | 0.435 | -1.08 | -3.67 (inactive)
10 | O=C1C=C[C@@H](O)[C@@H]2[C@@H]3C(=O)N(c4ccc(F)cc4F)C(=O)[C@@H]3CC[C@@H]12 | 0.25 (inactive) | 0.165 | 0.262 | 0.159 (inactive)
11 | C#CCCCON=C1C[C@@H](O)[C@@H](O)[C@@H]2[C@@H]3C(=O)N(C(C)(C)C)C(=O)[C@@H]3CC[C@H]12 | -0.217 (inactive) | -0.385 | -0.381 | 0.436 (inactive)
12 | COc1cccc([C@@H]2Oc3ccc(OC)cc3C(=O)[C@H]2O)c1 | 0.565 (inactive) | 0.65 | -1.09 | -0.169 (inactive)
13 | CO[C@H]1COC(=O)CC=C[C@H](C)[C@@H](OC)COC(=O)[C@@H](C)NC(=O)CC=C[C@@H]1C | -0.303 (inactive) | 0.54 | -0.297 | -1.25 (inactive)
14 | COC(=O)CC=C[C@@H](C)[C@@H](C=NO[C@H](C)c1cn([C@H](CO)Cc2ccccc2)nn1)OC | 0.312 (inactive) | 0.367 | -0.866 | -1.89 (inactive)
15 | CO[C@H]1COC(=O)CC=C[C@@H](C)[C@H](NS(=O)(=O)c2ccc(C)cc2)COC(=O)CCC[C@@H]1C | 0.0922 (inactive) | 0.231 | 1.19 | -0.499 (inactive)
16 | CC(CCN1CCCCc2nc(C)c(C)cc21)=NO[C@@H](C)c1cn([C@H](CO)Cc2ccccc2)nn1 | 0.305 (inactive) | 0.521 | -0.257 | -4.4 (inactive)
17 | COC(=O)[C@H](C)NC(=O)CCC1CC(OC(=O)NCc2ccc3c(c2)OCO3)CC2(CCCC(COC(=O)NCC3CCCCC3)O2)O1 (stereo not given in full) | 0.655 (inactive) | 0.555 | -1.87 | -4.19 (inactive)
18 | CCOC(=O)NN=C1C[C@@H](O)[C@@H](O)[C@@H]2[C@@H]3C(=O)N(c4ccc(F)cc4F)C(=O)[C@@H]3CC[C@@H]12 | 0.015 (inactive) | -0.0246 | -0.404 | -1.23 (inactive)
19 | CCCNC(=O)OC[C@H]1O[C@H](CCON=C(C)CCC(=O)OC[C@H]2O[C@H](c3ccccc3)C=C[C@@H]2Oc2ccc(OC)cc2)C=C[C@@H]1Oc1ccc(OC)cc1 | 0.146 (inactive) | -0.138 | -0.935 | -2.1 (inactive)
20 | CC(C)=CCCC(C)=CCON=C1C[C@@H](O)[C@@H](O)[C@@H]2[C@@H]3C(=O)N(c4ccc(F)cc4F)C(=O)[C@@H]3CC[C@H]12 | -0.163 (inactive) | 0.37 | 0.0436 | -2.5 (inactive)
21 | COCOc1ccc(Br)cc1C(=O)[C@@H]1O[C@H]1c1cccc(OC)c1 | -0.0455 (inactive) | 0.106 | 0.194 | -1.99 (inactive)
22 | COC(=O)CC=C[C@@H](C)[C@@H](C=NO[C@H](C)c1cn([C@@H]2COC[C@H]2O)nn1)NS(=O)(=O)c1ccc(C)cc1 | -0.362 (inactive) | 0.486 | 0.781 | -1.63 (inactive)
23 | COC(=O)C=CCCc1coc(C=CCNC(=O)OC)n1 | 0.56 (inactive) | 0.868 | -0.92 | -2.9 (inactive)

Row | SMILES | composite z-score [1] | composite z-score (XIP peptide (Xip251-270)) | z-score [2] | z-score [3]
24 | CC(C)CON=C1C[C@@H](O)[C@@H](O)[C@@H]2[C@@H]3C(=O)N(c4cccc(Oc5ccccc5)c4)C(=O)[C@@H]3CC[C@@H]12 | -0.347 (inactive) | 0.536 | 0.299 | -0.0907 (inactive)
25 | CC(CCN1CCc2nc(-c3ccccc3)c(-c3ccccc3)cc2C1)=NOC[C@@H](O)[C@H]1O[C@@H]2OC(C)(C)O[C@@H]2[C@H]1O | 0.176 (inactive) | 0.528 | 0.688 | -5.63 (inactive)
26 | O=c1n(-c2ccccc2)c(=O)n2n1CC[C@@H]1C(=NOCc3ccccc3)[C@H]3O[C@H]3[C@@H](O)[C@@H]12 | -0.368 (inactive) | -0.0725 | -0.557 | -4.06 (inactive)
27 | COC(=O)[C@H]1[C@@H](O)[C@@]2(O)c3ccccc3O[C@@]2(c2ccccc2)[C@@H]1c1ccccc1 | -0.759 (inactive) | -0.028 | -1.87 | -1.51 (inactive)
28 | C=CC[C@@H]1C=C[C@H](ON=C[C@@H](C)[C@H](OCc2ccccc2)C(C)C)[C@@H](CO)O1 | 0.142 (inactive) | 0.256 | 0.395 | -4.51 (inactive)
29 | COC(=O)[C@@H]1CC[C@H](C)[C@@H](c2ccc(C)cc2)N1C(=O)c1ccc(C=NO[C@H](C)c2cn([C@H](CO)Cc3ccccc3)nn2)cc1 | -0.402 (inactive) | 0.658 | -1.76 | -5.94 (inactive)
30 | COC(=O)CC=C[C@@H](C)[C@@H](C=NO[C@H](C)c1cn([C@H](CO)Cc2ccccc2)nn1)NS(=O)(=O)c1ccc(C)cc1 | -0.418 (inactive) | 0.126 | 0.346 | -6.42 (inactive)
31 | CCN1C(=O)[C@H]2[C@H]3[C@H](O)[C@H](O)CC(=NNC(=O)OCc4ccc(OC)cc4)[C@@H]3CC[C@H]2C1=O | 0.0729 (inactive) | -0.225 | -0.18 | -1.25 (inactive)
32 | CO[C@H]1COC(=O)CCC[C@@H](C)[C@H](OC)COC(=O)[C@@H](C)NC(=O)CC=C[C@@H]1C | -0.157 (inactive) | -0.0673 | -1.29 | -1.94 (inactive)
33 | CC(CCN1CCCCc2nc(C)c(C)cc21)=NOC[C@@H](C)[C@H](OCc1ccccc1)C(C)C | -0.494 (inactive) | -0.3 | 0.318 | -2.47 (inactive)
34 | CC(C)CON=C1C[C@@H](O)[C@@H](O)[C@@H]2[C@@H]3C(=O)N(C4CCCCC4)C(=O)[C@@H]3CC[C@H]12 | 0.273 (inactive) | 0.793 | -0.0504 | 0.866 (inactive)
35 | COC(=O)CC=C[C@@H](C)[C@@H](C=NOC(C)CN1CCCc2nc(C)c(C)cc21)OC (stereo not given in full) | 0.327 (inactive) | 0.274 | 0.004 | -1.24 (inactive)
36 | COC(=O)CC=C[C@@H](C)[C@H](OCc1cccc(-c2ccccc2)c1)C1CCCCC1 | 0.704 (inactive) | 0.881 | -0.257 | -1.35 (inactive)
37 | C[C@H]1CC[C@H]2C(=O)OC(CO)CN2[C@@H]1c1ccc(Br)cc1 (stereo not given in full) | 0.201 (inactive) | 0.115 | -0.296 | -0.52 (inactive)
38 | CCOC(=O)[C@H](CC(C)C)NC(=O)CCC1CC(OC(=O)NCc2ccc3c(c2)OCO3)CC2(CCCC(COC(=O)NCC(c3ccccc3)c3ccccc3)O2)O1 (stereo not given in full) | 0.717 (inactive) | -0.0305 | -0.11 | -6.66 (inactive)
39 | C[C@H]1CC[C@H]2C(=O)O[C@H](COc3ccc(C(C)(C)C)cc3)CN2[C@@H]1c1ccc(Br)cc1 | 1.71 (inactive) | 0.567 | -0.398 | 1.13 (inactive)
40 | CC(CCN1CCCCc2nc(C)c(C)cc21)=NO[C@H](C)c1cn([C@H](CO)Cc2ccccc2)nn1 | -0.28 (inactive) | 0.542 | -1.56 | -5.13 (inactive)
41 | CO[C@H]1COC(=O)CCC[C@@H](C)[C@H](OC)COC(=O)[C@@H]2CCCN2C(=O)CC=C[C@@H]1C | 0.0072 (inactive) | 0.497 | -0.74 | -0.0208 (inactive)
42 | CCOC(=O)[C@H](CC(C)C)NC(=O)CCC1CC(OC(=O)NCc2cccc3ccccc23)CC2(CCCC(COC(=O)NCc3cccc(C(F)(F)F)c3)O2)O1 (stereo not given in full) | -0.364 (inactive) | -0.298 | 0.688 | -0.443 (inactive)
43 | CCOC(=O)[C@H](Cc1ccccc1)NC(=O)CCC1CC(OC(=O)NCc2cccc3ccccc23)CC2(CCCC(COC(=O)NCC(c3ccccc3)c3ccccc3)O2)O1 (stereo not given in full) | 0.2 (inactive) | 0.366 | -1.83 | -4.93 (inactive)
44 | C#CCCCON=C1C[C@@H](O)[C@@H](O)[C@@H]2[C@@H]3C(=O)N(CCC(=O)OCC)C(=O)[C@@H]3CC[C@H]12 | 0.768 (inactive) | 0.493 | -0.206 | 1.24 (inactive)
45 | COc1ccc(O[C@H]2C=C[C@@H](c3ccccc3)O[C@@H]2CON=C(C)CCC(=O)OC[C@H]2O[C@H](c3ccccc3)C=C[C@@H]2Oc2ccc(OC)cc2)cc1 | 0.392 (inactive) | -0.0127 | -1.61 | -0.19 (inactive)
